Test results taken from PubChem BioAssay (NCI).
Compounds without any hit were thinned out: in the full panel of roughly 79,000, 15% have a hit. A number with no mark means an inactive call. Activity calls are given as the source filed them. Cut-off read from the data, not from the text of the source: active = growth inhibition above about 70%; inactive = the rest.

What was measured:
[1] = NCI Yeast Anticancer Drug Screen. Data for the mec2-1 strain (AID 157); settings: S. cerevisiae mec2-1 strain, hits give high values
In short: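 Strain: mec2-1 (DNA repair/cell cycle alteration). Compound exposure, then growth measured; inhibition expressed relative to vehicle.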

[2] = NCI Yeast Anticancer Drug Screen. Data for the rad14 strain (AID 159);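 note: 0% = growth of vehicle-treated control cultures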; settings: S. cerevisiae rad14 strain growth inhibition, hits give high values
In short: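 Compound-treated yeast with a defined DNA-repair lesion; growth inhibition normalised to vehicle-treated cultures.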

[3] = NCI Yeast Anticancer Drug Screen. Data for the sgs1 mgt1 strain (AID 161);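 note: 0% = growth of cultures given vehicle only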; settings: S. cerevisiae sgs1 mgt1 strain, hits give high values
In short: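 Mutant yeast exposed to compound; growth scored against vehicle-only wells.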

[4] = NCI Yeast Anticancer Drug Screen. Data for the CLN2oe strain (AID 163);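 note: 0% = growth of vehicle-only control cultures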; settings: S. cerevisiae CLN2oe strain, hits give high values
In short: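 Growth of a genetically modified yeast strain is measured after compound exposure and compared with cultures given vehicle alone.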

[5] = NCI Yeast Anticancer Drug Screen. Data for the cln2 rad14 strain (AID 165);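 note: 0% = growth equal to vehicle treated cultures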; settings: S. cerevisiae cln2 rad14 strain, hits give high values
In short: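 Compounds are applied to the cln2 rad14 yeast strain, and growth is then compared with that of vehicle-treated cultures to give inhibition.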

[6] = NCI Yeast Anticancer Drug Screen. Data for the bub3 strain (AID 167); settings: S. cerevisiae bub3 mutant strain, hits give high values
In short: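 Growth of a checkpoint-deficient yeast mutant is measured after compound exposure. Values represent inhibition relative to vehicle.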

[7] = NCI Yeast Anticancer Drug Screen. Data for the sgs1 strain (AID 173);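 note: 0% = growth of vehicle-only control cultures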; settings: S. cerevisiae sgs1 mutant, hits give high values
In short: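 Growth of a yeast strain bearing a defined genetic alteration is measured after compound treatment. Inhibition is expressed relative to vehicle-only controls.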

[8] = NCI Yeast Anticancer Drug Screen. Data for the mlh1 rad18 strain (AID 175); settings: S. cerevisiae mlh1 rad18 strain growth inhibition, hits give high values
In short: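 Read-out is yeast growth inhibition, calculated against vehicle-only controls. The compound was applied to a strain engineered with DNA damage repair alterations.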

[9] = NCI Yeast Anticancer Drug Screen. Data for the rad18 strain (AID 177); settings: S. cerevisiae rad18 mutant growth inhibition, hits give high values
In short: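 Growth of the mutant yeast strain after compound exposure, normalised to vehicle-only cultures.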

[10] = NCI Yeast Anticancer Drug Screen. Data for the wt1 strain (AID 149);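 note: 0% = growth of vehicle-treated wt1 cultures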; settings: S. cerevisiae wt1 strain (SPY 50644) growth inhibition, hits give high values
In short: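 Readout: yeast growth inhibition, normalised to vehicle controls, in the wt1 strain exposed to test compounds.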

[11] = NCI Yeast Anticancer Drug Screen. Data for the rad50EPP+ strain (AID 151);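 note: 0% = growth of vehicle-treated control cultures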; settings: S. cerevisiae rad50 mutant strain, hits give high values
In short: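 Compounds were applied to the rad50EPP+ yeast strain, which bears a defined DNA repair alteration, and growth inhibition was determined relative to vehicle-treated cultures.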

[12] = NCI Yeast Anticancer Drug Screen. Data for the mgt1 strain (AID 153); settings: S. cerevisiae mgt1 mutant growth inhibition, hits give high values
In short: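 Strain: mgt1 yeast, one of a set carrying defined DNA damage repair or cell cycle control alterations. Compound-treated growth compared with vehicle.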

[13] = NCI Yeast Anticancer Drug Screen. Data for the rad50 strain (AID 155);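 note: 0% = growth of vehicle-only cultures of the same strain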; settings: S. cerevisiae rad50 strain growth inhibition, hits give high values
In short: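 Compounds were tested on a yeast strain with an engineered DNA damage repair alteration; the reported value is growth inhibition normalised to vehicle treatment.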

[14] = NCI Yeast Anticancer Drug Screen. Data for the wt2 strain (AID 169);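 note: 0% = growth of vehicle-treated yeast cultures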; settings: S. cerevisiae wt2 strain growth inhibition, hits give high values
In short: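 This strain belongs to a panel of yeast strains with defined genetic alterations in DNA damage repair or cell cycle control. Compounds are applied, and growth inhibition is measured against vehicle-treated cultures.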

[15] = NCI Yeast Anticancer Drug Screen. Data for the mlh1 strain (AID 171);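 note: 0% = growth of vehicle-treated control cultures of the same strain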; settings: S. cerevisiae mlh1 strain growth inhibition, hits give high values
In short: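 Growth of the mutant yeast strain after compound exposure, expressed as inhibition relative to vehicle-only controls.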

[16] = at 5.0 µM (retest, dose inferred, filed as 0.5)
[17] = at 50.0 µM (retest, dose inferred, filed as 5.0)

For `O=S(=O)(O)CC[S][Sn]([S]CCS(=O)(=O)O)([c]1ccccc1)[c]1ccccc1`, the growth inhibition ([1]; at 100.0 µM) was 98% (active), the growth inhibition ([2]; at 1.2 µM) was -6% and the growth inhibition ([2]; at 3.7 µM) was 35%. The growth inhibition ([2]; at 11.0 µM) was 91% (active), the growth inhibition ([2]; at 33.0 µM) was 97% (active) and the growth inhibition ([2]; at 100.0 µM) was 97% (active). For the same molecule, the growth inhibition [3, 16] was 3%, the growth inhibition [3, 17] was 95% (active) and the growth inhibition ([3]; at 50.0 µM) was 91% (active). For the same molecule, the growth inhibition ([4]; at 1.2 µM) was 20%, the growth inhibition ([4]; at 3.7 µM) was 20% and the growth inhibition ([4]; at 11.0 µM) was 72% (active). For the same molecule, the growth inhibition ([4]; at 33.0 µM) was 96% (active), the growth inhibition ([4]; at 100.0 µM) was 98% (active) and the growth inhibition [5, 16] was 6%. For the same molecule, the growth inhibition [5, 17] was 91% (active), the growth inhibition ([5]; at 50.0 µM) was 88.5% (active) and the growth inhibition ([6]; at 1.2 µM) was -31%. For the same molecule, the growth inhibition ([6]; at 3.7 µM) was 30%, the growth inhibition [6, 16] was 46% and the growth inhibition ([6]; at 11.0 µM) was 87% (active). For the same molecule, the growth inhibition ([6]; at 33.0 µM) was 96% (active), the growth inhibition [6, 17] was 96% (active) and the growth inhibition ([6]; at 50.0 µM) was 87.8% (active). For the same molecule, the growth inhibition ([6]; at 100.0 µM) was 97% (active), the growth inhibition ([7]; at 1.2 µM) was -12% and the growth inhibition ([7]; at 3.7 µM) was 32%. The growth inhibition ([7]; at 11.0 µM) was 88% (active), the growth inhibition ([7]; at 33.0 µM) was 96% (active) and the growth inhibition ([7]; at 100.0 µM) was 97% (active). For the same molecule, the growth inhibition [8, 16] was 43%, the growth inhibition [8, 17] was 99% (active) and the growth inhibition ([8]; at 50.0 µM) was 91.5% (active). The growth inhibition ([9]; at 1.2 µM) was -2%, the growth inhibition ([9]; at 3.7 µM) was 43% and the growth inhibition ([9]; at 11.0 µM) was 92% (active). The growth inhibition ([9]; at 33.0 µM) was 96% (active) and the growth inhibition ([9]; at 100.0 µM) was 98% (active).

Molecule `Nc1ccc2cc(Br)c3ccccc3c2c1` has a growth inhibition ([10]; at 1.2 µM) of 0%, a growth inhibition ([10]; at 3.7 µM) of 1% and a growth inhibition ([10]; at 11.0 µM) of -2%. The growth inhibition ([10]; at 33.0 µM) was -2%, the growth inhibition ([10]; at 100.0 µM) was 75% (active) and the growth inhibition ([11]; at 1.2 µM) was 3%. It also gave a growth inhibition ([11]; at 3.7 µM) of 5%, a growth inhibition ([11]; at 11.0 µM) of 22% and a growth inhibition ([11]; at 33.0 µM) of 39%. It also gave a growth inhibition ([11]; at 100.0 µM) of 26%, a growth inhibition ([12]; at 1.2 µM) of -1% and a growth inhibition ([12]; at 3.7 µM) of -3%. The growth inhibition ([12]; at 11.0 µM) was -1%, the growth inhibition ([12]; at 33.0 µM) was -1% and the growth inhibition ([12]; at 100.0 µM) was -3%. The growth inhibition ([13]; at 1.2 µM) was 0%, the growth inhibition ([13]; at 3.7 µM) was 1% and the growth inhibition [13, 16] was 5%. It also gave a growth inhibition ([13]; at 11.0 µM) of 1%, a growth inhibition ([13]; at 33.0 µM) of 16% and a growth inhibition [13, 17] of 41%. For the same molecule, the growth inhibition ([13]; at 50.0 µM) was 86.2% (active), the growth inhibition ([13]; at 100.0 µM) was 20% and the growth inhibition ([1]; at 1.2 µM) was -3%. The growth inhibition ([1]; at 3.7 µM) was -1%, the growth inhibition [1, 16] was -18% and the growth inhibition ([1]; at 11.0 µM) was 0%. For the same molecule, the growth inhibition ([1]; at 33.0 µM) was 3%, the growth inhibition [1, 17] was 6% and the growth inhibition ([1]; at 50.0 µM) was 73.7% (active). For the same molecule, the growth inhibition ([1]; at 100.0 µM) was 6%, the growth inhibition ([2]; at 1.2 µM) was -1% and the growth inhibition ([2]; at 3.7 µM) was 0%. It also gave a growth inhibition ([2]; at 11.0 µM) of 4%, a growth inhibition ([2]; at 33.0 µM) of 8% and a growth inhibition ([2]; at 100.0 µM) of 21%. It also gave a growth inhibition ([4]; at 1.2 µM) of -2%, a growth inhibition ([4]; at 3.7 µM) of -19% and a growth inhibition ([4]; at 11.0 µM) of -1%. It also gave a growth inhibition ([4]; at 33.0 µM) of -4%, a growth inhibition ([4]; at 100.0 µM) of -16% and a growth inhibition [5, 16] of 15%. For the same molecule, the growth inhibition [5, 17] was 18%, the growth inhibition ([5]; at 50.0 µM) was 40.1% and the growth inhibition ([6]; at 1.2 µM) was 0%. It also gave a growth inhibition ([6]; at 3.7 µM) of 2%, a growth inhibition [6, 16] of 10% and a growth inhibition ([6]; at 11.0 µM) of 2%. The growth inhibition ([6]; at 33.0 µM) was -1%, the growth inhibition [6, 17] was 31% and the growth inhibition ([6]; at 50.0 µM) was 71.5% (active). The growth inhibition ([6]; at 100.0 µM) was -6%, the growth inhibition ([14]; at 1.2 µM) was -1% and the growth inhibition ([14]; at 3.7 µM) was 0%. The growth inhibition ([14]; at 11.0 µM) was -3%, the growth inhibition ([14]; at 33.0 µM) was 2% and the growth inhibition ([14]; at 100.0 µM) was 80% (active). The growth inhibition ([15]; at 1.2 µM) was -1%, the growth inhibition ([15]; at 3.7 µM) was -1% and the growth inhibition ([15]; at 11.0 µM) was -1%. It also gave a growth inhibition ([15]; at 33.0 µM) of 1%, a growth inhibition ([15]; at 100.0 µM) of 2% and a growth inhibition ([7]; at 1.2 µM) of -2%. For the same molecule, the growth inhibition ([7]; at 3.7 µM) was -2%, the growth inhibition ([7]; at 11.0 µM) was -1% and the growth inhibition ([7]; at 33.0 µM) was 4%. For the same molecule, the growth inhibition ([7]; at 100.0 µM) was 9%, the growth inhibition [8, 16] was 28% and the growth inhibition [8, 17] was 65%. The growth inhibition ([8]; at 50.0 µM) was 90.3% (active).
